Measurements taken from PubChem BioAssay (Tox21).
Results filed as inconclusive are left out. Calls of active or inactive are those of the source. Calls come from the whole dose curve.

Assay: qHTS assay to identify small molecule agonists of the hypoxia (HIF-1) signaling pathway - cell viability counter screen (AID 1224844); note: nearly all actives have a fitted effect of over 50% in size
Conditions: HRE-bla ME-180 viability, CellTiter-Glo luminescence, 17 h; series mostly up to 76.8 µM; activity change, negative = cytotoxicity: at the top concentration
From the text: National Center for Advancing Translational Sciences [NCATS]
NIH Chemical Genomics Center [NCGC]
U.S. Environmental Protection Agency [EPA]
National Institutes of Environmental Health Sciences [NIEHS]
National Toxicology Program [NTP]
U.S. Food and Drug Administration [FDA]
Hypoxia-inducible factor-1 (HIF-1) is the major hypoxia-regulated transcription factor that controls cellular responses to low oxygen concentration. HIF-1 is composed of two subunits: hypoxia responsive HIF-1-alpha and constitutively expressed HIF-1-beta, which is also known as aryl hydrocarbon receptor nuclear translocator. During hypoxic conditions, HIF-1-alpha heterodimerizes with HIF-1-beta and translocates into the nucleus where the HIF-1 complex binds to the hypoxia-response element (HRE) and activates expression of target genes such as VEGF (vascular endothelial growth factor). The HIF-1 pathway is essential to normal growth and development, and is involved in the pathophysiology of cancer, inflammation, and ischemia.
Using a beta-lactamase reporter-gene under control of the hypoxia response element, a cell-based assay [CellSensor(TM) HRE-bla ME-180 from Life Technologies, Carlsbad, CA] was used to measure hypoxia-induced signaling. Tox21 10K library compounds were measured for their ability to induce the reporter gene activity. The cytotoxicity of the Tox21 compound library against HRE-bla ME-180 cell line was tested in parallel by measuring cell viability using CellTiter-Glo assay (Promega, Madison, WI) in the same assay wells.
Tox21 Assay Protocol Summary:
HRE-bla ME-180 cells were dispensed at 2,000 cells per well in 6 uL of assay medium containing 0.5% dialyzed FBS into black wall/clear-bottom 1536-well plates using a Multidrop Combi (Thermo Scientific, Waltham, MA) dispenser. After the assay plates were incubated at 37C and 5% CO2 for 5 hrs, 23 nL of compounds dissolved in DMSO, positive controls or DMSO only was transferred to each well of the assay plate using a Pintool station (Kalypsys, San Diego, CA). The assay plates were incubated at 37C and 5% CO2 for 17 hrs. One uL of LiveBLAzerTM B/G FRET substrate (CCF4-AM) (Life Technologies) was added to each well using a Flying Reagent Dispenser (FRD, Aurora Discovery, San Diego, CA). After 2 hr incubation at room temperature, fluorescence intensity (405 nm excitation, 460 nm and 530 nm emissions) was measured using an Envision plate reader (PerkinElmer, Shelton, CT). For cytotoxicity, 4 ul/well of CellTiter-Glo reagent was added into the assay plates using an FRD. After 30 min incubation at room temperature, the luminescence intensity was measured using a ViewLux plate reader (PerkinElmer).
% is set by controls: 0 for no effect and ±100 for the full control effect; potency is the fitted concentration of half-maximal effect.

SMILES	Potency	activity change, negative = cytotoxicity
CCN(CC)CCNc1ccc(CNC=O)c2sc3ccc(OC)cc3c(=O)c12	24.5 µM (active)	–
NC(=O)C(c1ccccc1)(c1ccccc1)[C@@H]1CCN(CCc2ccc3c(c2)CCO3)C1	–	-3.9% [at 35.3 µM] (inactive)
CCc1cc(C2=C(C(=O)O)N(c3ccccc3C(F)(F)F)S(=O)(=O)c3ccccc32)cc2c1OCO2	21.6 µM (active)	–
Cn1c(=O)cc(Oc2ccc(F)cc2F)c2cnc(NCC(C)(C)O)nc21	–	1.73% (inactive)
COc1ccc(C)cc1[N+](=O)[O-]	–	4.46% (inactive)
OCc1cc(C(O)CNCCCCCCOCCCCc2ccccc2)ccc1O (stereo not given)	–	0.0174% [at 35.3 µM] (inactive)
CC[N+](C)(CC)CCOC(=O)C(O)(c1ccccc1)C1CCCCC1 (stereo not given)	–	-4.6% [at 35.3 µM] (inactive)
CCCCOC(=O)CCCCCCCC(=O)OCCCC	–	3.7% (inactive)
COC(=O)c1ccc(I)cc1S(=O)(=O)NC(=O)Nc1nc(C)nc(OC)n1	–	3.45% (inactive)
CCCCc1nc2cccnc2n1Cc1ccc(-c2ccccc2-c2nnn[nH]2)cc1	–	2.02% (inactive)
COc1ccc(C(=O)N2CCN(CC(=O)N3CCOCC3)CC2)cc1	–	-2.05% [at 35.3 µM] (inactive)
C=C1C(=C/C=C2\CCC[C@]3(C)[C@@H]([C@H](C)/C=C/[C@@H](O)C4CC4)CC[C@@H]23)C[C@@H](O)C[C@@H]1O	–	-21.9% [at 35.3 µM] (inactive)
Cc1ccc(C(C)OC(=O)C2(C)CCC(C(=O)O)C2(C)C)cc1 (stereo not given)	–	-2.14% [at 35.3 µM] (inactive)
CCOC(=O)NCCOc1ccc(Oc2ccccc2)cc1	–	-2.58% (inactive)
CCCCC1=NC2(CCCC2)C(=O)N1Cc1ccc(-c2ccccc2-c2nn[nH]n2)cc1	–	-1.82% [at 35.3 µM] (inactive)
O=C(OCCCCCCOC(=O)c1ccccc1)c1ccccc1	–	10.8% (inactive)
Cc1oc2c(NC(=O)c3c(Cl)cccc3Cl)cccc2c1C(C)(C)O	–	-10.1% (inactive)
Cc1cccc(C)c1NC(=O)CN(CC(=O)O)CC(=O)O	–	-2.61% [at 35.3 µM] (inactive)
CCC(C)c1cc(C(C)(C)C)c(O)c(C(C)(C)C)c1 (stereo not given)	–	0.0284% (inactive)
C#C[C@]1(O)CC[C@H]2[C@@H]3CCc4cc(OC5CCCC5)ccc4[C@H]3CC[C@@]21C	15.1 µM (active)	–

SMILES	Potency	activity change, negative = cytotoxicity
C=CCOC(=O)CCC1CCCCC1	–	-0.979% (inactive)
c1ccc(-c2ccccn2)nc1	–	-2.31% (inactive)
COC(C)OC	–	4.53% (inactive)
CCO[Si](CCCCl)(OCC)OCC	–	-10.7% (inactive)
CCOC(=O)C(F)(F)F	–	0.201% (inactive)
Nc1ncn([C@H]2C[C@H](O)[C@@H](CO)O2)c(=O)n1	–	-2.33% [at 35.3 µM] (inactive)
Cc1oc(-c2ccccc2)nc1CCOc1cccc2c1ccn2CCC(=O)O	–	-20.7% (inactive)
CCOc1ccc(N)c([N+](=O)[O-])c1	–	-7.08% (inactive)
C=CCOc1ccccc1OCC(O)CNC(C)C (stereo not given)	–	3.17% [at 35.3 µM] (inactive)
C=C(C)C(=O)OCCO	–	-0.993% (inactive)
CC(C)(C)OCC1CO1 (stereo not given)	–	-2.3% (inactive)
CCCCCCCCCOS(=O)(=O)O	–	2.08% (inactive)
CCOC(=O)Cc1cccc2ccccc12	–	3.79% (inactive)
CCOc1ccc(N=Nc2ccc(/C=C/c3ccc(N=Nc4ccc(OCC)cc4)cc3S(=O)(=O)O)c(S(=O)(=O)O)c2)cc1	–	-2.42% (inactive)
NS(=O)(=O)c1ccc(N2CCCCS2(=O)=O)cc1	–	1.7% [at 35.3 µM] (inactive)
CC1(c2ccccc2)OC(C(=O)O)=CC1=O (stereo not given)	–	-0.409% [at 35.3 µM] (inactive)
CCCCC/C=C\C/C=C\CCCCCCCC(=O)NC(C)c1ccccc1 (stereo not given)	–	6.11% [at 35.3 µM] (inactive)
Cc1cc(C(=O)O)ccc1[N+](=O)[O-]	–	3.07% (inactive)
CC1=CCCC(C)(C)C12CCC(C)O2 (stereo not given)	–	2.73% (inactive)
CC(CC=O)c1ccccc1 (stereo not given)	–	0.0635% (inactive)
